Assay results from the supplement of paper PMC10849652.
Targets with a hit are over-represented here; the source holds about 7,900 in all. About 0.6% of all pairs of compound and target were hits.

Assays:
Experiment in all cases: log2 fold change, soluble protein after heating vs DMSO (PISA); higher = thermal stabilisation; K562 cells, 10 uM, 30 min; active = over 0.2 and 3.5 SD of the protein, either way, in both replicates (recomputed)
IRAK-1-4 Inhibitor I = compound: C1COCCN1CCN2C3=CC=CC=C3N=C2NC(=O)C4=CC(=CC=C4)[N+](=O)[O-] [IRAK-1-4 Inhibitor I]
Procedure, shortened: (§1)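 K562 cells at 2×10^6 cells/mL were exposed to 10 μM compound for 30 min, then aliquots were heated for 3 min across 48°C-58°C, pooled, and extracted in PBS containing 0.5% NP-40 at 4°C. The supernatant after 21,000xg for 90 min was taken as soluble protein and measured by TMTpro 16plex LC-MS/MS with channel sums equalised. Thermal stability is reported relative to control samples, with values from duplicates. Fold changes are given on a log2 scale.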

ibrutinib = compound: C=CC(=O)N1CCC[C@@H](n2nc(-c3ccc(Oc4ccccc4)cc3)c3c(N)ncnc32)C1 [ibrutinib]
Procedure, shortened: as §1

[1] = compound: CC(=O)c1cnc2ccc(-c3cc(Cl)c(O)c(Cl)c3)nc2c1N[C@H]1CC[C@H](CN(C)C)CC1
Procedure, shortened: as §1

ralimetinib = compound: CC(C)(C)Cn1c(N)nc2ccc(-c3[nH]c(C(C)(C)C)nc3-c3ccc(F)cc3)nc21 [ralimetinib]
Procedure, shortened: as §1

[2] = compound: CC(C)(O)CC(=O)NCCn1ccc2ncnc(Nc3ccc(Oc4cccc(C(F)(F)F)c4)c(Cl)c3)c21
Procedure, shortened: as §1

[3] = compound: CC(C)C1=C2N=C(C=C(N2N=C1)NCC3=CC=CC=C3)NCCCCCCN
Procedure, shortened: as §1

[4] = compound: CC(C)C[C@@H](C=O)NC(=O)[C@H](CC(C)C)NC(=O)[C@H](CC(C)C)NC(=O)OCc1ccccc1
Procedure, shortened: as §1

pinometostat = compound: CC(C)N(C[C@H]1O[C@@H](n2cnc3c(N)ncnc32)[C@H](O)[C@@H]1O)[C@H]1C[C@@H](CCc2nc3cc(C(C)(C)C)ccc3[nH]2)C1 [pinometostat]
Procedure, shortened: as §1

[5] = compound: CC1=C(C(CC(=O)N1)C2=CC=C(C=C2)C(F)(F)F)C(=O)NC3=C(C=C4C(=C3)C=NN4)F
Procedure, shortened: as §1

[6] = compound: CC1=C(C2=C(C=C1)C(=O)C3=CC=CC=C3N2CCCN)C
Procedure, shortened: as §1

[7] = compound: CC1=C(C=C(C=C1)NC(=O)C2=CC(=CC=C2)C(C)(C)C#N)NC3=CC4=C(C=C3)N=CN(C4=O)C
Procedure, shortened: as §1

[8] = compound: CC1=C(C=C(C=C1)NC(=O)C2=CC(=CC=C2)N(C)C)NC(=O)C3=CC=C(C=C3)O
Procedure, shortened: as §1

[9] = compound: CC1=CC=C(C=C1)SC2=C3C=C(SC3=CN=C2)C(=O)N
Procedure, shortened: as §1

[10] = compound: CC1=NC(=CC=C1)C2=C(N=C(N2)C(C)(C)C)C3=CC4=NC=CN=C4C=C3
Procedure, shortened: as §1

Nexturastat A = compound: CCCCN(Cc1ccc(C(=O)NO)cc1)C(=O)Nc1ccccc1 [Nexturastat A]
Procedure, shortened: as §1

vemurafenib = compound: CCCS(=O)(=O)Nc1ccc(F)c(C(=O)c2c[nH]c3ncc(-c4ccc(Cl)cc4)cc23)c1F [vemurafenib]
Procedure, shortened: as §1

[11] = compound: CCCS(=O)(=O)Nc1ccc(F)c(C(=O)c2c[nH]c3ncc(Cl)cc23)c1F
Procedure, shortened: as §1

[12] = compound: CCCc1cc(C)[nH]c(=O)c1CNC(=O)c1cc(-c2ccnc(N3CCN(C)CC3)c2)cc2c1cnn2C(C)C
Procedure, shortened: as §1

givinostat = compound: CCN(CC)Cc1ccc2cc(COC(=O)Nc3ccc(C(=O)NO)cc3)ccc2c1 [givinostat]
Procedure, shortened: as §1

barasertib = compound: CCN(CCCOc1ccc2c(Nc3cc(CC(=O)Nc4cccc(F)c4)[nH]n3)ncnc2c1)CCOP(=O)(O)O [barasertib]
Procedure, shortened: as §1

Measured: log2 fold change

WASHC2C, A0A096LPC5
inactive: IRAK-1-4 Inhibitor I 0.01 | ibrutinib -0.005 | [1] -0.159 | ralimetinib -0.035 | [2] 0.085 | [3] -0.214 | [4] 0.057 | pinometostat 0.008 | [5] -0.033 | [6] -0.125 | [7] -0.059 | [8] 0.062 | [9] -0.107 | [10] -0.041 | Nexturastat A 0 | vemurafenib 0.039 | [11] -0.206 | [12] -0.101 | givinostat -0.012 | barasertib -0.037

UTP14A (UniProt Q9BVJ6)
Sequence of UniProt Q9BVJ6 (Q9BVJ6 whole entry, looked up): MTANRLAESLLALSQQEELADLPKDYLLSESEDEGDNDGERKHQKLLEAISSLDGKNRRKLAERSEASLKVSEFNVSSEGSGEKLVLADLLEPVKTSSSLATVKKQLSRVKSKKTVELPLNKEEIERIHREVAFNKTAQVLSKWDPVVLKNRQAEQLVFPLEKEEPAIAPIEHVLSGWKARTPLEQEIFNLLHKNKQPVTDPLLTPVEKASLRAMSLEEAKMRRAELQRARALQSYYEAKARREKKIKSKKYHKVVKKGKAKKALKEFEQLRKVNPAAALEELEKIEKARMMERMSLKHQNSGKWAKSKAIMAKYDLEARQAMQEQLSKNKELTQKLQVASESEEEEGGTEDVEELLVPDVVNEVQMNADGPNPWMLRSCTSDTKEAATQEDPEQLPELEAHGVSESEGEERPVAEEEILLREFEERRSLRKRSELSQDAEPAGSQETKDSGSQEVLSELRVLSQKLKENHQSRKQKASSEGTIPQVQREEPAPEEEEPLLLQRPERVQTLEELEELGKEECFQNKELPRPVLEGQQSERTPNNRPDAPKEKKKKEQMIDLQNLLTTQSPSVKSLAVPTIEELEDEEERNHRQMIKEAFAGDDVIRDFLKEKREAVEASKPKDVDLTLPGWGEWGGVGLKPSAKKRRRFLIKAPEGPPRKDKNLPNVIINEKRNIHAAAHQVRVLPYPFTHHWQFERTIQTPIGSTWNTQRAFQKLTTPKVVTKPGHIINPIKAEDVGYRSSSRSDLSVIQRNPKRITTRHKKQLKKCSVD
active: [6] -0.708
inactive: IRAK-1-4 Inhibitor I -0.13 | ibrutinib -0.026 | [1] 0.088 | ralimetinib 0.11 | [2] 0.007 | [3] -0.113 | [4] 0.154 | pinometostat 0.262 | [5] 0.065 | [7] 0.028 | [8] 0.008 | [9] -0.002 | [10] -0.068 | Nexturastat A 0.194 | vemurafenib -0.066 | [11] 0.028 | [12] 0.109 | givinostat 0.048 | barasertib -0.112

TMEM106B (UniProt Q9NUM4)
Sequence of UniProt Q9NUM4 (Q9NUM4 whole entry, looked up): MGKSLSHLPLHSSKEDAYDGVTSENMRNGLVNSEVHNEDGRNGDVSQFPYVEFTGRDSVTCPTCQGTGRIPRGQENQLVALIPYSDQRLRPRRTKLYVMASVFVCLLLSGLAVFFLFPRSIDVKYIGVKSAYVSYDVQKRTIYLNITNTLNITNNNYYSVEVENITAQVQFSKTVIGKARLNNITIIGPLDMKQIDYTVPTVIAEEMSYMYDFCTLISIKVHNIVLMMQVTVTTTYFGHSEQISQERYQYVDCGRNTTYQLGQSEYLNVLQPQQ
inactive: IRAK-1-4 Inhibitor I 0.056 | ibrutinib 0.029 | [1] 0.043 | [2] 0.043 | [3] -0.092 | pinometostat 0.085 | [5] 0.026 | [6] -0.027 | [7] -0.029 | [9] 0.161 | [10] 0.019 | Nexturastat A -0.11 | vemurafenib -0.163 | [11] -0.081 | [12] -0.023 | givinostat 0.052 | barasertib -0.039

TMEM179B (UniProt Q7Z7N9)
inactive: IRAK-1-4 Inhibitor I 0.04 | ibrutinib -0.05 | [1] -0.061 | ralimetinib -0.008 | [2] -0.24 | [3] -0.011 | [4] -0.021 | pinometostat -0.024 | [5] 0.017 | [6] 0.019 | [7] -0.233 | [8] -0.003 | [9] 0.011 | [10] 0.027 | Nexturastat A 0.378 | [11] 0.053 | [12] -0.021 | givinostat -0.118 | barasertib 0.045

WARS1 (UniProt G3V277)
inactive: IRAK-1-4 Inhibitor I -0.005 | ibrutinib -0.064 | [1] -0.184 | [3] -0.009 | pinometostat 0.114 | [5] 0.091 | [6] 0.087 | [7] 0.02 | [10] -0.043 | [12] -0.338 | givinostat 0.141 | barasertib 0.073
active: vemurafenib -0.587

TXNL4B (UniProt Q9NX01)
active: vemurafenib 0.453
inactive: IRAK-1-4 Inhibitor I 0.132 | ibrutinib -0.065 | [1] -0.071 | ralimetinib -0.057 | [3] -0.02 | [4] 0.074 | pinometostat -0.053 | [5] 0.026 | [6] 0.067 | [7] -0.037 | [8] -0.088 | [9] -0.002 | [10] -0.04 | [11] 0.024 | [12] -0.06 | givinostat 0.014 | barasertib 0.306

TMEM184C (UniProt Q9NVA4)
Sequence of UniProt Q9NVA4 (Q9NVA4 whole entry, looked up): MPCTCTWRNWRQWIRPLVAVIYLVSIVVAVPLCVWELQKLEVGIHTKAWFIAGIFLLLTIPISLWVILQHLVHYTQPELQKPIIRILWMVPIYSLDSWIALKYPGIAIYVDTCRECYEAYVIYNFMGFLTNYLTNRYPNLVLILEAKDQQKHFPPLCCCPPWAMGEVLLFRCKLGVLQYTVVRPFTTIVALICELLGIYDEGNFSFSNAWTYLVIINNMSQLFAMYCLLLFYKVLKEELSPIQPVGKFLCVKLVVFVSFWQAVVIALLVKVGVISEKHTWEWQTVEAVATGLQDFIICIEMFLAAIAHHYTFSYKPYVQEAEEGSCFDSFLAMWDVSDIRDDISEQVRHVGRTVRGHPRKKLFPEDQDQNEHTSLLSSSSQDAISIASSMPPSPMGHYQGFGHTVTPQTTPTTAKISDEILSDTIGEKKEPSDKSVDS
inactive: IRAK-1-4 Inhibitor I 0.105 | ibrutinib -0.037 | [1] 0.042 | ralimetinib -0.033 | [2] 0.088 | [4] 0.042 | pinometostat -0.021 | [5] 0.081 | [6] -0.005 | [7] -0.07 | [8] 0.028 | [10] 0.028 | Nexturastat A -0.02 | vemurafenib 0.024 | [12] -0.028 | barasertib 0.055

UFL1 (UniProt O94874)
Sequence of UniProt O94874 (O94874 whole entry, looked up): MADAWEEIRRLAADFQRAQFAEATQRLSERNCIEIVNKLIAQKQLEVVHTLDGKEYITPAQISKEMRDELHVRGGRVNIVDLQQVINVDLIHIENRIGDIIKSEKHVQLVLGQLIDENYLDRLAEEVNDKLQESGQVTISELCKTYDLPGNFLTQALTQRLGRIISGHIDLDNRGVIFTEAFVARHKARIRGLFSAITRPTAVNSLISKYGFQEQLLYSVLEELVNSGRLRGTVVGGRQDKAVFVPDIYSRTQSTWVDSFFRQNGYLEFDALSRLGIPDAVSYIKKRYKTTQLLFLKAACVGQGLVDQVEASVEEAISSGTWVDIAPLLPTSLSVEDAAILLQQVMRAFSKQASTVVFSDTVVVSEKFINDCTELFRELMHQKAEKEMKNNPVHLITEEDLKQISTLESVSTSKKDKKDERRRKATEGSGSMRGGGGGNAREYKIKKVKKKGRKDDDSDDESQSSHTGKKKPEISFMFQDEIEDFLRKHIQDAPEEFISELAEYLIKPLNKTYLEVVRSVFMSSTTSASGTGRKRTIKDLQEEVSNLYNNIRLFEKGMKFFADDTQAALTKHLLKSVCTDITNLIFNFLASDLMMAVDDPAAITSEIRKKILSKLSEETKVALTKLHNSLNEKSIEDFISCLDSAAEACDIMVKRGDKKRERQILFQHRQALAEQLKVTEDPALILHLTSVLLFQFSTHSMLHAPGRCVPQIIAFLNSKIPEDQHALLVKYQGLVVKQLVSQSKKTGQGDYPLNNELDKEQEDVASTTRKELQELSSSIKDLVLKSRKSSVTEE
inactive: IRAK-1-4 Inhibitor I -0.048 | ibrutinib -0.037 | [1] -0.022 | ralimetinib 0.073 | [2] -0.055 | [3] -0.142 | [4] 0.015 | pinometostat 0.042 | [5] -0.017 | [6] 0.026 | [7] -0.009 | [8] -0.089 | [9] 0.011 | [10] 0.048 | Nexturastat A 0.091 | vemurafenib 0.083 | [11] 0.089 | [12] 0.043 | givinostat 0.08 | barasertib 0.031

TOMM5 isoform 2 (UniProt Q8N4H5)
Sequence of UniProt Q8N4H5 (Q8N4H5 whole entry, looked up): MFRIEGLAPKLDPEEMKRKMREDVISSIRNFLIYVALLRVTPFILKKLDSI
inactive: IRAK-1-4 Inhibitor I 0.037 | ibrutinib 0.01 | [1] -0.033 | ralimetinib -0.099 | [2] -0.048 | [3] 0.221 | [4] 0.036 | pinometostat 0.148 | [5] -0.004 | [6] 0.003 | [7] -0.009 | [8] 0.367 | [9] 0.005 | [10] 0.084 | Nexturastat A 0.025 | vemurafenib 0 | [11] -0.011 | [12] 0.141 | givinostat -0.029 | barasertib 0.03

UNC119B (UniProt A6NIH7)
inactive: IRAK-1-4 Inhibitor I 0.113 | ibrutinib 0.08 | [1] 0.028 | ralimetinib 0.014 | [3] 0.272 | [4] 0.088 | pinometostat 0.126 | [5] -0.048 | [6] -0.047 | [7] 0.293 | [8] -0.057 | [9] 0.241 | [10] -0.017 | vemurafenib 0.023 | [11] -0.047 | [12] -0.108 | givinostat 0.12 | barasertib -0.029

UBE3D (UniProt Q7Z6J8)
Sequence of UniProt Q7Z6J8 (Q7Z6J8 whole entry, looked up): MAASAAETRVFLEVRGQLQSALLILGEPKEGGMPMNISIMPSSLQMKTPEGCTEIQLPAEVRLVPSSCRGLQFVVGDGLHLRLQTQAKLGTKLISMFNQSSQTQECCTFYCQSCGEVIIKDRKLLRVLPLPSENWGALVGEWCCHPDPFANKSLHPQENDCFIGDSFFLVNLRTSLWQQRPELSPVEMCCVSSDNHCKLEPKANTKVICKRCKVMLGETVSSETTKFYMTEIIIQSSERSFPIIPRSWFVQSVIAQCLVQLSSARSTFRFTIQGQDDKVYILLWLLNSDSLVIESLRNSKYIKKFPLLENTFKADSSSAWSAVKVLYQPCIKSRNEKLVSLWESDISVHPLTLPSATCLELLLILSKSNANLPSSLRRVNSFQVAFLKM
inactive: IRAK-1-4 Inhibitor I 0.029 | ibrutinib 0.047 | [1] 0.026 | ralimetinib 0.015 | [2] 0.088 | [3] 0.011 | [4] -0.061 | pinometostat -0.012 | [5] -0.045 | [6] 0.051 | [7] -0.036 | [8] 0.036 | [9] -0.049 | [10] 0.01 | Nexturastat A -0.016 | vemurafenib 0.014 | [11] 0.04 | [12] 0.006 | givinostat -0.075 | barasertib 0.018

TMEM164 (UniProt Q5U3C3)
Sequence of UniProt Q5U3C3 (Q5U3C3 whole entry, looked up): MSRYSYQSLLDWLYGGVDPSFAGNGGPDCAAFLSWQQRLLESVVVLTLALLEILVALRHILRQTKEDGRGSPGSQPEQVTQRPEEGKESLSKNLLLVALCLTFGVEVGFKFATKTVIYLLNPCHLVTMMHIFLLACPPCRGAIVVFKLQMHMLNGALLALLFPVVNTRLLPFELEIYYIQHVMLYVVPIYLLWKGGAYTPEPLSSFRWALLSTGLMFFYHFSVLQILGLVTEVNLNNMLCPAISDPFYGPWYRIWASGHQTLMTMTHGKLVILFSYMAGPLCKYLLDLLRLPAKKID
inactive: IRAK-1-4 Inhibitor I 0.057 | ibrutinib -0.036 | [1] -0.088 | [2] -0.025 | [3] -0.309 | pinometostat -0.073 | [5] -0.08 | [6] 0.066 | [7] 0.288 | [9] 0.05 | [10] -0.047 | Nexturastat A -0.142 | vemurafenib -0.083 | [11] 0.078 | [12] -0.305 | givinostat -0.038 | barasertib -0.095

TRIM44 (UniProt Q96DX7)
Sequence of UniProt Q96DX7 (Q96DX7 whole entry, looked up): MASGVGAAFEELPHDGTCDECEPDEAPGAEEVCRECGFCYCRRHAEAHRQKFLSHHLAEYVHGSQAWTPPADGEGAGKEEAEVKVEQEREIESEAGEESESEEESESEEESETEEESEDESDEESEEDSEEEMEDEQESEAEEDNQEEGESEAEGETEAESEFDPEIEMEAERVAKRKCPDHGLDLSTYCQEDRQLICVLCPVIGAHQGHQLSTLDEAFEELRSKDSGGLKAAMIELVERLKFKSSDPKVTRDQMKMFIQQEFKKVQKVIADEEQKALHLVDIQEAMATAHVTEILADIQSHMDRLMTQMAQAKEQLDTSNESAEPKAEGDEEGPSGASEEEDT
inactive: IRAK-1-4 Inhibitor I 0.031 | ibrutinib 0.018 | [1] 0.067 | ralimetinib -0.094 | [3] -0.06 | [4] 0.061 | pinometostat -0.01 | [5] -0.007 | [7] 0.059 | [8] -0.055 | [9] 0.06 | [10] 0.015 | vemurafenib -0.005 | [11] 0.042 | [12] 0 | givinostat -0.026 | barasertib -0.035
active: [6] -0.327

TPP1 (UniProt O14773)
Sequence of UniProt O14773 (O14773 whole entry, looked up): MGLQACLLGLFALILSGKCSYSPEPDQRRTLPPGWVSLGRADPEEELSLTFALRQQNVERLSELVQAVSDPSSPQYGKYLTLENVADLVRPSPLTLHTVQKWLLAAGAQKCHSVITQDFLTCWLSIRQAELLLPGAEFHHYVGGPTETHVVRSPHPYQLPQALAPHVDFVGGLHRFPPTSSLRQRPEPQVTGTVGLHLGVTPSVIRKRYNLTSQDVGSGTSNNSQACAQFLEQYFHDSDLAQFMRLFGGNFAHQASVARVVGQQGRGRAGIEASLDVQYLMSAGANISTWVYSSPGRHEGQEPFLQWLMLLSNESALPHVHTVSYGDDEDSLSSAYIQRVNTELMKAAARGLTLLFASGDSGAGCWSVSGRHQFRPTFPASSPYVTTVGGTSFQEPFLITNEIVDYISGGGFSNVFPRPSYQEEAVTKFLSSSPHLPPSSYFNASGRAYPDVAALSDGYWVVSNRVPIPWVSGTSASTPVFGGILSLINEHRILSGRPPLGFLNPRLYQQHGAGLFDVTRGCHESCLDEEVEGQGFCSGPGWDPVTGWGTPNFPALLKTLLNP
inactive: IRAK-1-4 Inhibitor I -0.007 | ibrutinib -0.01 | [1] -0.006 | ralimetinib -0.025 | [2] 0.059 | [4] 0.043 | pinometostat -0.052 | [5] 0.025 | [6] -0.009 | [7] 0.006 | [8] 0.037 | [9] 0.02 | [10] 0.03 | Nexturastat A -0.007 | vemurafenib -0.006 | [11] -0.021 | [12] 0 | givinostat -0.015 | barasertib -0.018
active: [3] -0.492

USP34 (UniProt Q70CQ2)
inactive: IRAK-1-4 Inhibitor I 0.005 | ibrutinib -0.091 | [1] -0.033 | ralimetinib -0.017 | [2] -0.14 | [3] -0.114 | [4] -0.016 | pinometostat 0.079 | [5] -0.04 | [6] -0.176 | [7] -0.02 | [8] -0.094 | [9] 0.077 | [10] 0 | Nexturastat A -0.12 | vemurafenib 0.08 | [11] 0.032 | [12] 0.052 | givinostat 0.094 | barasertib 0.069

UBE3B (UniProt Q7Z3V4)
Sequence of UniProt Q7Z3V4 (Q7Z3V4 whole entry, looked up): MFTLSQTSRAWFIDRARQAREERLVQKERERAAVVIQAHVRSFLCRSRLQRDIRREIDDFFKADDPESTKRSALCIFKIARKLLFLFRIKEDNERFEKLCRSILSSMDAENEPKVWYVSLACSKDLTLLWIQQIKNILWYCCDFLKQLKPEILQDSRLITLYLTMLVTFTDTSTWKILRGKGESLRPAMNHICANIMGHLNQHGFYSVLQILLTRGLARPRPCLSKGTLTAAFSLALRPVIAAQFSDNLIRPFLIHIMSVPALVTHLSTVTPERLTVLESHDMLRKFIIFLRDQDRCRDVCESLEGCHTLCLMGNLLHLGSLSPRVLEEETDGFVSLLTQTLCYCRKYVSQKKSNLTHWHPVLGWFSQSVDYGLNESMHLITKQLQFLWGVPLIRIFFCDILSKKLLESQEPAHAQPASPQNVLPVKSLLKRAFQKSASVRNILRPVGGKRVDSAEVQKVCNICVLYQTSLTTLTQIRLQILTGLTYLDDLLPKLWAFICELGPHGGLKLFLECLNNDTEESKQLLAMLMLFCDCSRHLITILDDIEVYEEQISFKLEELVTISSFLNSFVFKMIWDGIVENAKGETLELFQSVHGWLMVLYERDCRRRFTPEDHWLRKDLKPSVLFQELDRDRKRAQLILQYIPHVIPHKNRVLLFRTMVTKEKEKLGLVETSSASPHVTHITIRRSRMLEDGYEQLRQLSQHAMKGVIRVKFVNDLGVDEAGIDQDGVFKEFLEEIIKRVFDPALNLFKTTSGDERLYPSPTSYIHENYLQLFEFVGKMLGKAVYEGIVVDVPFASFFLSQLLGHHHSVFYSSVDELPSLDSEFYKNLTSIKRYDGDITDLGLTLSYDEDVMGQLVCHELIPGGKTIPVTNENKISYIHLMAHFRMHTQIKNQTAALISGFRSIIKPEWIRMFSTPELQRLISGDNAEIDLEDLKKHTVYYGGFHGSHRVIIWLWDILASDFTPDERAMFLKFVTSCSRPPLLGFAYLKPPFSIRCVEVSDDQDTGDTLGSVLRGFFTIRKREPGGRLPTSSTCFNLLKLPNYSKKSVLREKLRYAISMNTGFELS
inactive: IRAK-1-4 Inhibitor I -0.182 | ibrutinib -0.019 | [1] -0.068 | ralimetinib -0.296 | [2] -0.154 | [4] 0.001 | pinometostat 0.239 | [5] -0.102 | [6] -0.188 | [7] 0.142 | [8] 0.086 | [9] -0.03 | [10] 0.007 | Nexturastat A 0.014 | [11] -0.099 | barasertib -0.057

TRIM4 (UniProt Q9C037)
inactive: IRAK-1-4 Inhibitor I -0.157 | ibrutinib 0.173 | [1] -0.063 | ralimetinib 0.023 | [2] -0.183 | [3] -0.078 | [4] -0.013 | pinometostat 0.173 | [5] -0.023 | [6] 0.089 | [7] -0.031 | [8] 0.023 | [9] -0.029 | [10] -0.076 | Nexturastat A 0.1 | vemurafenib -0.297 | [11] -0.041 | [12] 0.046 | givinostat -0.086 | barasertib 0.011
